Compound activity from PubChem.
BAZ2B block: qHTS Assay for Inhibitors of BAZ2B; Bromodomain adjacent to zinc finger domain protein 2B (Homo sapiens), Q9UIF8; AlphaScreen BAZ2B-H3K14Ac peptide displacement; Potency, µM (highest dose often 114 µM), most hits filed as inhibitors; hit rate 4.4% among 360,000; AID 504333, 2011; further: nearly all actives have a fitted effect of over 60% in size
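Complex of BAZ2B and biotin-H3K14Ac (50 nM apiece) forms over 30 min at RT, then faces library compounds up to 110 uM for another 30 min; AlphaScreen beads added, 20 min dark incubation, luminescence read.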
HP1b binding inh: HTS for Inhibitors of HP1-beta Chromodomain Interactions with Methylated Histone Tails | Chromobox protein homolog 1 (Homo sapiens), P83916 | AlphaScreen HP1-beta / biotin-H3K9me3 peptide binding | Potency, µM (top dose mostly 114 µM), most hits filed as inhibitors | hit rate 0.56% among 390,000 | AID 540317, 2011; further: nearly all actives have a fitted effect of over 70% in size
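HP1-beta protein (50 nM final) preincubated 30 min at room temperature with biotinylated H3(1-18)K9me3 peptide (50 nM) in PBS pH 7.4, 0.01% Tween-20, then compound added for 30 min. AlphaScreen streptavidin donor/nickel chelate acceptor beads (10 ug/mL final), 30 min dark, luminescence read.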
CtBP-E1A blk: qHTS Assay for Inhibitors of the CtBP/E1A Interaction; CtBP / adenovirus E1A interaction (AlphaScreen); AlphaScreen GST-E1A/His-CtBP binding, 1536-well; stronger effect = lower value; activity change, % (concentration not given with the values); hit rate 0.49% among 340,000; AID 651724, 2012; in the data active means activity change below about -65%; inconclusive means mostly about -30% to -63%
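Steps: dispense buffer (Tris pH 8.0, NaCl 300 mM, TCEP 1 mM, BSA, Tween 20); add 5X protein mix (GST-E1A, His-CtBP, 125 nM each); pin 23 nL compound; 2 h at 37 °C, dark; add 5X beads (50 ug/mL); 1 h; read.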
G9a block: qHTS Assay for Inhibitors of Histone Lysine Methyltransferase G9a. hit rate 8.8% among 350,000. Histone-lysine N-methyltransferase EHMT2 (Homo sapiens), Q96KQ7. Potency, µM (titrated, usually from 102 µM), hits mostly inhibitors. G9a H3K9 monomethylation, AlphaScreen, 2 h; further: nearly all actives have a fitted effect of over 75% in size
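AlphaScreen detection with an anti-monomethyl H3K9 antibody quantified product after a 2 h room-temperature reaction containing 500 nM biotinylated H3K9 peptide, 20 µM SAM and 20 nM enzyme, which had been preincubated 15 min with compound.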
Six1-Eya2 inh: qHTS Assay for Inhibitors of the Six1/Eya2 Interaction; Homeobox protein SIX1 (Homo sapiens) + Protein phosphatase EYA2 (Homo sapiens), …; AlphaScreen GST-Six1/His-Eya2 binding, biochemical; stronger effect = lower value; activity change, % (no concentration beside the values); hit rate 0.56% among 360,000; AID 651725, 2012; in the data active means activity change below about -65%; inconclusive means mostly about -30% to -63%
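AlphaScreen with GST-Six1 and His-Eya2 (5X mix: 250 nM and 500 nM), glutathione donor and nickel acceptor beads; buffer 50 mM Tris pH 8.0, 300 mM NaCl, 1 mM TCEP; 1 h at 37 C in the dark.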
JMJD2A Tudor: qHTS Assay for Inhibitors of JMJD2A-Tudor Domain; AlphaScreen JMJD2A-Tudor / H3K4me3 peptide binding; Potency, µM (doses to about 114 µM), actives largely listed as inhibitors; hit rate 4.4% among 390,000; AID 504339, 2011; further: nearly all actives have a fitted effect of over 50% in size
Target sequence (O75164 whole entry, looked up, the tested form may be a part): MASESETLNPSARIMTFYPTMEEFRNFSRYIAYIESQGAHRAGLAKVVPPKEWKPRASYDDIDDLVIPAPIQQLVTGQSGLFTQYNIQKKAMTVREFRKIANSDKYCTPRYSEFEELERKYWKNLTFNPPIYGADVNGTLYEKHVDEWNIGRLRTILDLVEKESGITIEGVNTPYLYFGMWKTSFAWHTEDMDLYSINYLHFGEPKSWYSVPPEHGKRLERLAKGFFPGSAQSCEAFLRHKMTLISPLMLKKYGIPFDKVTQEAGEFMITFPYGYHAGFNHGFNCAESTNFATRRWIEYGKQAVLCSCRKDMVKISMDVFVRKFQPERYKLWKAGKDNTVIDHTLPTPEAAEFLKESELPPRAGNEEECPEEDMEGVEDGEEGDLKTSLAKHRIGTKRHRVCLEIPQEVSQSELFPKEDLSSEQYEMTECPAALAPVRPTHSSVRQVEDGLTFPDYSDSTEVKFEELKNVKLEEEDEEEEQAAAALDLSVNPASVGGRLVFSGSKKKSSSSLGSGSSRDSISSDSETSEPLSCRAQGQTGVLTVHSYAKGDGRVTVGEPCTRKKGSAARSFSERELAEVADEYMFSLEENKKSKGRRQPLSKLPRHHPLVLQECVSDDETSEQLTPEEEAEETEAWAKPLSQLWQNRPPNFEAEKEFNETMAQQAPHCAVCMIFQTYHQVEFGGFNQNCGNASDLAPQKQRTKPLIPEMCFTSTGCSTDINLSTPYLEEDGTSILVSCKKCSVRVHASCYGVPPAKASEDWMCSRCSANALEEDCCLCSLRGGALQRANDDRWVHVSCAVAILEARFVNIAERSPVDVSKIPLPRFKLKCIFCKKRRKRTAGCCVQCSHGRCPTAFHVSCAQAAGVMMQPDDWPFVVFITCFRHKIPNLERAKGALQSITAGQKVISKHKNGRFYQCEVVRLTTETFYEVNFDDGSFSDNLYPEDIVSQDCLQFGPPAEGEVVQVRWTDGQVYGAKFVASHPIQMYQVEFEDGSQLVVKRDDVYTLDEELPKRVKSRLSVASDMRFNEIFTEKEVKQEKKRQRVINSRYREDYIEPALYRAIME
Hits are given with their value; 0 = inactive; ? = inconclusive; - = no result given; ! = repeats disagree; [ ] = remark or other dose. Sampled rows, rich in hits. Any-hit rate of the full collection: about 10%. Unless noted, the call rests on the fitted dose curve; in most records, active means well fitted inhibition curve with a large enough effect; inconclusive means small, poorly fitted or top-dose-only effect; inactive means no such curve, though single readings can be large or run the other way.

SMILES | BAZ2B block | HP1b binding inh | CtBP-E1A blk | G9a block | Six1-Eya2 inh | JMJD2A Tudor
CCOc1cc(/C=C2/C(=O)ON=C2C)ccc1OCc1ccc(F)cc1 | 0 | 0 | 0 | ? | 0 | 0
COc1ccc(NC(=O)CN(C)S(=O)(=O)c2ccc(C(=O)N3CCOCC3)s2)cc1 | 0 | 0 | - | 0 | - | 0
CCN1C(=NCCN2CCOCC2)N[C@@H](c2ccccc2)C(C(=O)OC)=C1C | ? | 0 | 0 | 50µM! | 0 | ?
COc1cccc(-c2cn3nc(C)c(C)nc3n2)c1 | 0 | 0 | 0 | 20µM | 0 | 0
Nc1ccc(N2CCOCC2)c(Cl)c1 | 0 | 0 | 0 | ? | 0 | 0[11.4 µM]
Cc1ccc([N+](=O)[O-])cc1-c1ccc(/C=N/NC(=O)CN2CCOCC2)o1 | 0 | 0 | 0 | ? | 0 | ?
CCOc1ccc(S(=O)(=O)NCc2nc3cccnc3n2Cc2ccccc2OC)cc1 | 0 | 0 | - | 0 | - | 0
CC(C)c1ccccc1NC(=O)CNCCc1ccc(C(F)(F)F)cc1 | 45µM | ? | - | 0[12.7 µM] | 0 | 14µM
Fc1cc(Br)ccc1Nc1c2c(nc3nc(-c4cccs4)nn13)CCCC2 | 0 | 0 | - | 0 | - | 0
O=C(CN1C(=O)NC2(CCCCC2)C1=O)Nc1ccc(N2CCCCC2)cc1 | - | 0 | 0 | - | 0 | 0
CCC(C)(C)n1nnnc1C(c1ccc(OC)c(OC)c1)N1CCN(c2ccc(OC)cc2)CC1 (centres undefined) | 50µM | 0 | 0 | 11µM | 0 | 28µM
CCc1ccc2[nH]c(C(=O)N(C)c3ccc(F)cc3F)cc2c1 | 0 | 0 | 0 | 39.8µM | 0 | 0
COC(=O)/C=C1/SC(=NC(=O)c2ccc(Cl)cc2)NC1=O | - | 0 | 0 | - | 0 | ?
O=C(O)c1ccc(-n2c(-c3ccc(Br)cc3)n[nH]c2=S)cc1 | 0 | 0 | 0 | ? | 0 | 7.1µM
O=C(O)c1cc2c(cn1)[nH]c1ccccc12 | 4µM | 0 | -93 | 0 | -79 | 7.1µM
CCC(Nc1ccc(-c2nc(-c3ccccn3)no2)cc1[N+](=O)[O-])c1ccccc1 (centres undefined) | 0 | 0 | - | 0 | - | 0
CCOc1ccc(NC(=O)Cn2nc(-c3ccncc3)ccc2=O)cc1 | 0 | 0 | - | 0 | - | 0
CCOC(=O)c1c(S(=O)(=O)N2CCC(C(=O)Nc3ccccc3OC)CC2)c(C)n(CC)c1C | 0 | 0 | - | 0 | - | 0
CC(=O)N(/N=C/c1ccc(C)cc1)c1nc(CCl)cs1 | 0 | 0 | 0 | 18µM | 0 | 0
C=C1CCN(C(Cc2ccccc2)C(=O)N2CCOCC2)S(=O)(=O)c2ccccc21 (centres undefined) | - | 0 | - | - | - | 0
O=c1cc(-c2ccc(Cl)cc2)oc(=O)[nH]1 | 0 | 0 | - | 0 | 0 | 0
O=C(c1ccc2c(c1)N(Cc1cccc(Cl)c1)C(=O)c1ccccc1S2(=O)=O)N1CCCCCC1 | 0 | 0 | - | 0 | - | 0
O=C(O)c1cccc(NC(=S)NC(=O)c2ccc3ccccc3c2)c1 | 0 | 0 | 0 | 56µM | 0 | 0
O=C(NCCCn1ccnc1)C(=O)Nc1ccccc1 | 0 | ? | 0 | 0 | 0 | 79µM
Cc1nc(Cc2nnc(SCC(=O)N3CCN(c4ccccc4)CC3)o2)cs1 | 0 | 0 | 0 | 45µM | 0 | 0
SMILES | BAZ2B block | HP1b binding inh | CtBP-E1A blk | G9a block | Six1-Eya2 inh | JMJD2A Tudor
Cc1ccc(CN2CCN(C(=O)c3ccco3)CC2)cc1 | 0 | 0 | 0 | 0 | 0 | 0
COc1ccc(NC(=O)c2c(NC(=O)COc3ccccc3)sc3c2CCCCC3)cc1 | 0 | 0 | - | 0 | - | 0
CC1CN(S(=O)(=O)c2cccc(C(=O)OCC(=O)Nc3ccc4c(c3)OCO4)c2)CC(C)O1 (centres undefined) | 0 | 0 | 0 | 50µM | 0 | 0
O=C1C2C3C=CC(CC3)C2C(=O)N1c1nccs1 (centres undefined) | 44.7µM | 0 | 0 | 0 | ? | 50.1µM
CCCCCCCCCCOCCC(=O)O | - | - | - | 0 | - | -
Cc1cc(C)cc(OCC(=O)NC(Cc2c[nH]c3ccccc23)C(=O)O)c1 (centres undefined) | 0 | 0 | - | 0 | - | 0
COc1ccc(/C=N/n2cnc3c([nH]c4ccccc43)c2=O)cc1COc1ccccn1 | 56µM | - | - | 0 | - | -
CN(C)CC/C=C1/c2ccccc2Sc2c(O)cc(Cl)cc21 | ? | 0 | ? | 25.1µM | ? | ?
Cc1ccc2oc(C(=O)N(Cc3ccc(N(C)C)cc3)C3CCS(=O)(=O)C3)c(C)c2c1 (centres undefined) | 11µM | ? | ? | 25µM | ? | 20µM
COc1ccccc1-c1noc(-c2ccc(NC3CCCC3)c([N+](=O)[O-])c2)n1 | 0 | 0 | - | 0 | - | 0
O=C(Nc1ccc(S(=O)(=O)Nc2ccccn2)cc1)c1cccc(Br)c1 | 0 | 0 | 0 | - | 0 | 0
CC1(c2ccccc2)CC(C)(C)N2C(=O)/C(=C3\SC(=S)NC3=O)c3cccc1c32 (centres undefined) | ? | 14µM | 0 | ? | 0 | 28µM
O=C(O)Cn1cnc2ccccc2c1=O | 0 | 0 | 0 | 0 | 0 | 0
Cc1ccc(S(=O)(=O)N2CCN(Cc3ccco3)CC2)cc1C | 0 | 0 | 0 | - | 0 | 0
O=C(N=Nc1c(O)[nH]c2ccccc12)c1cc(NS(=O)(=O)c2cccs2)cc(NS(=O)(=O)c2cccs2)c1 | 0 | 0 | 0 | 0 | 0 | 0
CCc1ccc(S(=O)(=O)Nc2ccc3oc(C)c(C(=O)OCCOC)c3c2)cc1 | 0 | 0 | - | 0 | - | 0
COc1cc2c(cc1OC)-c1cc(Nc3ccc(N(C)C)cc3)nc(=O)n1CC2 | ? | 0 | -69 | 14µM | -69 | ?
COC(=O)/C(C#N)=C1/C=Cc2ccccc2N1C | 0 | 0 | 0 | 0 | 0 | 0
Cc1ccc(NC(=O)CN(C)C(=O)c2ccc(S(=O)(=O)N(C)c3ccccc3)cc2)cc1 | 0 | 0 | 0 | 56µM | 0 | 0
Nc1nc(SCC(=O)c2cccc([N+](=O)[O-])c2)n[nH]1 | 0 | 0 | - | 2.5µM | 0 | 0
Cc1ccc(-c2cc(C(=O)N3CCN(c4ccccc4O)CC3)c3ccccc3n2)cc1 | 0 | 0 | 0 | 40µM | 0 | ?
CCN(C(=O)Cn1nnc2sc(-c3ccccc3)cc2c1=O)c1cccc(C)c1 | 0 | 0 | - | 4.5µM | - | ?
CCCCn1c(=O)c2oc3ccccc3c2n(CC(=O)Nc2cc(C)ccc2C)c1=O | 0 | 0 | - | 0 | - | 0
Cc1cc(-c2nn3c(-c4ccccc4)nnc3s2)c2ccccc2n1 | 0 | 0 | ? | 2.24µM | ? | 0
